The text below walks through data of PubChem BioAssay.

Calls of active or inactive are those of the source. Unless noted, the rule behind the calls is not given here.

The nature of assay [1]: A549 cell viability effects, profiling panel, calcein-AM fluorescence, 48 h, basal (AID 1162). Note: test concentration not given here. The note with it: higher = more signal.
The nature of assay [2]: adipocyte viability effects, profiling panel, cell-based, 3T3-L1 adipocytes, calcein-AM fluorescence, 48 h, basal (AID 1163). Note: test concentration not given here. The settings on record: 3T3-L1 adipocytes viability, higher = more signal.
Assay [3] in a line: HepG2 cell viability effects, profiling panel, calcein-AM fluorescence, 48 h, basal (AID 1164). Note: test concentration not given here. The settings on record: higher = more signal.
Assay [4] can be described thus: MM1S cell viability effects, profiling panel, calcein-AM fluorescence, 48 h, basal (AID 1165).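 Note: viability of MM1S multiple myeloma cells under basal unstimulated conditions; test concentration not given here.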 The settings on record: higher = more signal.
The nature of assay [5]: basal RPMI8226 viability, no added stimulus, profiling panel, cell-based, calcein-AM fluorescence, 48 h, PK04 Diversity Set (AID 1166).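 Note: cells grown under basal conditions without added stimulus; test concentration not given here.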 The note with it: RPMI8226 myeloma viability, higher = more signal.
Assay [6] is described as follows: basal HepG2 mitochondrial membrane potential changes, profiling panel, cell-based, JC-1 fluorescence, 24 h, 100 nL compound (AID 1167). Note: test concentration not given here. The settings on record: higher = more signal.
Assay [7] can be described thus: basal 3T3-L1 adipocyte mitochondrial potential changes, profiling panel, cell-based, JC-1 fluorescence, 3T3-L1 adipocytes, 24 h, 100 nL compound (AID 1168). Note: test concentration not given here. The settings on record: JC-1 mitochondrial fluorescence, higher = more signal, called active from +8 up or from −8 down.
Assay [8] in a line: basal RPMI8226 mitochondrial membrane potential changes, profiling panel, cell-based, JC-1 fluorescence, 24 h, 100 nL compound (AID 1169). Note: test concentration not given here. The settings on record: RPMI8226 myeloma, JC-1 mitochondrial potential fluorescence, higher = more signal.
A short description of assay [9]: basal MM1S mitochondrial membrane potential changes, profiling panel, cell-based, JC-1 fluorescence, 24 h, 100 nL compound (AID 1170). Note: test concentration not given here. The note with it: higher = more signal.
Assay [10] can be described thus: A549 lung cancer cell viability effects, profiling panel, resazurin fluorescence, 24 h, PK04 Diversity Set (AID 1171). Note: test concentration not given here. The settings on record: higher = more signal, called active from +8 up or from −8 down. For orientation: Resazurin is reduced to fluorescent resorufin, in cell work by metabolically active cells.
The nature of assay [11]: HepG2 liver cancer cell viability effects, profiling panel, resazurin fluorescence, 24 h, PK04 Diversity Set (AID 1172). Note: test concentration not given here. The note with it: higher = more signal.
The nature of assay [12]: basal S. cerevisiae growth modulation, no modifier, primary screen, OD600, strain BY4716, 24 h, basal condition (AID 1173). The settings on record: OD600, 24 h, higher = more signal, called active from +8 up or from −8 down.
The nature of assay [13]: MM1S myeloma cell viability, profiling panel, resazurin fluorescence, basal, 24 h, PK04 Diversity Set (AID 1174).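 Note: MM1S multiple myeloma cell line; test concentration not given here.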 The note with it: higher = more signal, called active from +8 up or from −8 down.
Assay [14] has as its target Dihydroorotate dehydrogenase (quinone), mitochondrial (Plasmodium falciparum (isolate 3D7)) (UniProt Q08210). Description: PfDHODH enzyme inhibitors, primary screen, biochemical, C-terminal His tag, absorbance 600 nm (AID 1175).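 Note: recombinant parasite enzyme with a five histidine tag at its C terminus; test concentration not given here.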 The settings on record: DCIP absorbance 600 nm, higher = more signal, called active from +8 up or from −8 down.
The nature of assay [15]: P. aeruginosa biofilm formation inhibitors, primary screen, strain PAO1, LB-PBS medium, absorbance 600 nm (AID 1176). Note: test concentration not given here. The settings on record: P. aeruginosa PAO1 growth/biofilm, A600, 12 h; higher = more signal.
Assay [16] is described as follows: S. cerevisiae RM11-1a growth modifiers, primary screen, strain RM11-1a, OD600, basal, 24 h (AID 1177).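 Note: cultures grown under basal conditions with no added stressor; test concentration not given here.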 The note with it: OD600, 24 h, higher = more signal, called active from +8 up or from −8 down.
A short description of assay [17]: E. coli acrAB mutant growth effects, primary screen, E. coli filamentation inducers, strain DRC39, OD650, 24 h (AID 1178).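 Note: growth measured as culture turbidity by optical density at 650 nm; test concentration not given here.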 The note with it: higher = more signal, called active from +8 up or from −8 down.
Assay [18] can be described thus: E. coli acrAB mutant growth effects, primary screen, E. coli filamentation inducers, strain DRC39, OD650, 48 h (AID 1179).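 Note: screen aims at cell division blockers that make cells filament.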 The note with it: E. coli DRC39 delta-acrAB growth, higher = more signal, called active from +8 up or from −8 down.
A short description of assay [19]: RPMI8226 myeloma cell viability, profiling panel, resazurin fluorescence, basal, 24 h, PK04 Diversity Set (AID 1180).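 Note: RPMI8826 multiple myeloma cell line at 5000 cells per well; test concentration not given here.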 The note with it: higher = more signal.
In assay [20] the target is E3 ubiquitin-protein ligase XIAP (Homo sapiens) (UniProt P98170). Description: XIAP binders, primary screen, biophysical, small-molecule microarray, fluorescence 635 nm (AID 1181).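 Note: score merges 667 nm emission and signal to noise over triplicate slides.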 The note with it: small-molecule microarray binding, higher = more signal.
Chain of E3 ubiquitin-protein ligase XIAP (Homo sapiens) (P98170 whole entry, looked up): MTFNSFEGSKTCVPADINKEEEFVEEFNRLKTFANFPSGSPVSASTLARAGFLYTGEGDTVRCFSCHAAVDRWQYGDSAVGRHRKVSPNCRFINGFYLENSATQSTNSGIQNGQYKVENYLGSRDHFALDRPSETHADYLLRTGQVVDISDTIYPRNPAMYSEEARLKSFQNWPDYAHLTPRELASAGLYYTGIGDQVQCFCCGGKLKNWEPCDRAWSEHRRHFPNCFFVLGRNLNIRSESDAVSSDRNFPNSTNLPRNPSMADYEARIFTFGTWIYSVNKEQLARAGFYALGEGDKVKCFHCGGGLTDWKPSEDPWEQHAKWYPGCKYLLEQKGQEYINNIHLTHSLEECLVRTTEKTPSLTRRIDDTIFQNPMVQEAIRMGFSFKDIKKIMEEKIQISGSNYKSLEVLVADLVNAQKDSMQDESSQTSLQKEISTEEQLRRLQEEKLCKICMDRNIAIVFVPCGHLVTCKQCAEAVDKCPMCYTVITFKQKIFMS

Chain of Dihydroorotate dehydrogenase (quinone), mitochondrial (Plasmodium falciparum (isolate 3D7)) (Q08210 whole entry, looked up): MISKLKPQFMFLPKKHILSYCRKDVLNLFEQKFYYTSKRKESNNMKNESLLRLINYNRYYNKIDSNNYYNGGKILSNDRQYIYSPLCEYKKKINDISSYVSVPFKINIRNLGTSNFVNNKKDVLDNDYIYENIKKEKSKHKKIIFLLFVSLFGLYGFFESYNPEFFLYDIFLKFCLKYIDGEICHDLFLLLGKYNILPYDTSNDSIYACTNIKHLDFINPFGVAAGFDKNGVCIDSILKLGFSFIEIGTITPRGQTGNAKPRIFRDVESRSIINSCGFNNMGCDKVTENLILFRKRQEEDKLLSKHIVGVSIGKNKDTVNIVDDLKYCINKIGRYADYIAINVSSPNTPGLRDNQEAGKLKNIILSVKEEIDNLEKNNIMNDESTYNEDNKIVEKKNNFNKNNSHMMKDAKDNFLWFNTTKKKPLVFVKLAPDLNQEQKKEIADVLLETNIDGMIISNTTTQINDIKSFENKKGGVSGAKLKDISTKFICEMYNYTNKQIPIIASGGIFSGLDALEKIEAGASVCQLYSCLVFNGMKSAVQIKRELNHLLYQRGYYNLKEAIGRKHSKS

For the compound `COc1ccc(C#Cc2ccc3c(c2)[C@]2(C(=O)N3)[C@H](C(=O)N3CCc4cc(OC)c(OC)cc4C3)[C@H]3C(=O)O[C@H](c4ccccc4)[C@H](c4ccccc4)N3[C@@H]2c2ccc(O)cc2)cc1`, the z-score is -0.522 in assay [1]; -0.163 in assay [2]; 0.615 in assay [3]; -0.229 in assay [4]; -0.293 in assay [5]; -1.43 in [6]. Also, the z-score in [7] was 1.72 (inactive); in assay [8], -0.356; in assay [9], -1.09; in assay [10], -0.297 (inactive); in assay [11], -0.235; in assay [12], 0.507 (inactive). Further, the z-score in assay [13] was -0.443 (inactive); in assay [15] it was 1.45 (inactive); in assay [16], 1.36 (inactive); in [17], 0.0877 (inactive); in assay [18], 0.307 (inactive); in [19], -0.482. For the same compound, the composite z-score is -0.719 (inactive) in assay [14] and -0.277 in assay [20].
Turning to `COCCOC(=O)N1C(=O)[C@@]2(c3cc(C#CC4(O)CCCCCC4)ccc31)[C@H](C(N)=O)[C@H]1C(=O)O[C@H](c3ccccc3)[C@H](c3ccccc3)N1[C@@H]2c1ccc(O)cc1`, the z-score in assay [1] is 1.47; in [2], 0.521; in [3], 0.412; in [4] it was -2.88; in [5], -3.95; in assay [6] it was -0.0298. In addition, the z-score in [7] is -0.62 (inactive); in assay [8], -0.522; in assay [9] it was -1.25; in [10] it was 0.394 (inactive); in [11], 0.061; in [12] it was -0.676 (inactive). For the same compound, the z-score is -0.907 (inactive) in assay [13]; 0.51 (inactive) in [15]; 0.389 (inactive) in [16]; -0.0029 (inactive) in assay [17]; 0.761 (inactive) in [18]; -1.73 in assay [19]. For the same compound, the composite z-score in assay [14] is -0.942 (inactive); in assay [20], -0.144.
Consider `COc1ccc([Si](C)(C)[C@H]2[C@H](CCn3cc(CCO)nn3)O[C@@]3(C(=O)N(Cc4ccc(N5C(=O)c6cccc7cccc5c67)cc4)c4ccccc43)[C@@H]2C)cc1`, for which the z-score is -1.61 in assay [1]; 1.36 in assay [2]; -4.11 in [3]; -2.56 in assay [4]; -4.29 in [5]; -0.0483 in [6]. The z-score is -0.712 (inactive) in assay [7]; -1.09 in assay [8]; -2.18 in assay [9]; -2.57 (inactive) in assay [10]; -2.42 in assay [11]; 0.0502 (inactive) in assay [12]. Moreover, the z-score in assay [13] is -5.99 (inactive); in [15] it was 0.519 (inactive); in [16], 1.66 (inactive); in assay [17] it was 0.528 (inactive); in assay [18], 0.251 (inactive); in assay [19], -5.65. For the same compound, the composite z-score was -1.14 (inactive) in assay [14] and 0.0636 in [20].
Regarding `O=C1C[C@]2(c3ccc([N+](=O)[O-])cc3)C(=O)N(Cc3ccccc3)c3cc(CO)ccc3[C@H]2N1CC12CC3CC(CC(C3)C1)C2`, the z-score was 0.376 in [1]; -1.02 in assay [2]; 1.51 in [3]; 0.397 in assay [4]; 0.329 in assay [5]; -0.821 in assay [6]. Moreover, the z-score in [7] is 0.286 (inactive); in assay [8] it was 0.589; in assay [9], -1.02; in [10], -0.849 (inactive); in assay [11] it was -0.566; in [12] it was -0.0685 (inactive). The z-score in [13] was -0.434 (inactive); in assay [15] it was 0.848 (inactive); in assay [16], -0.268 (inactive); in assay [17], -0.22 (inactive); in [18], 0.0276 (inactive); in assay [19] it was -0.717. In addition, the composite z-score in assay [14] was -3.36 (inactive); in assay [20], -0.133.
Regarding `C=CCOC(=O)[C@H]1[C@@H]2C(=O)O[C@@H](c3ccccc3)[C@@H](c3ccccc3)N2[C@@H](c2ccc(OCCOC(=O)[C@H]3C[C@H]4C(=O)N[C@@H](CCCC[N+](C)(C)C)C(=O)N4[C@H]3c3cccc(OCCO)c3)cc2)[C@]12C(=O)Nc1ccc(I)cc12`, the z-score is -0.319 in [1]; -0.0546 in [2]; 1.67 in assay [3]; 0.596 in assay [4]; 0.532 in assay [5]; -2 in assay [6]. The z-score in [7] was -0.124 (inactive); in assay [8], -0.51; in assay [9], -1.31; in [10], 0.134 (inactive); in assay [11], -0.346; in assay [12] it was 1.44 (inactive). Also, the z-score in [13] was -0.0145 (inactive); in [15], 4.03 (inactive); in assay [16] it was 2.44 (inactive); in [17] it was 0.186 (inactive); in assay [18], 0.57 (inactive); in assay [19], 0.208. Besides, the figures for the composite z-score in assay [14] and in [20] were -2.44 (inactive) and -0.0373, respectively.
On to `[N-]=[N+]=NCc1ccccc1C[C@@]1(C(=O)N2CCCCC2)N=C(c2ccc(OCCCO)cc2)O[C@@H]1c1ccccc1N=[N+]=[N-]`, for which the z-score is -0.0222 in assay [1]; 1.03 in assay [2]; 0.471 in assay [3]; -3.11 in assay [4]; -3.21 in [5]; 0.821 in assay [6]. Further, the z-score in assay [7] was 0.636 (inactive); in assay [8], -1.25; in assay [9], -1.14; in [10], 0.0861 (inactive); in assay [11], 0.226; in [12], 0.146 (inactive). For the same compound, the z-score is -0.964 (inactive) in assay [13]; 0.509 (inactive) in assay [15]; 1.41 (inactive) in [16]; 0.878 (inactive) in assay [17]; -0.0021 (inactive) in assay [18]; -0.892 in assay [19]. Besides, the values for the composite z-score in assay [14] and in [20] were 0.42 (inactive) and 0.0694, respectively.
With `Cc1ccc(S[C@]2(C(=O)NCC(C)C)CC(=O)N(Cc3ccccc3Cl)[C@@H]2c2ccc(CO)cc2I)cc1`, the z-score in assay [1] is -0.0583; in assay [2] it was -0.201; in [3] it was -0.752; in assay [4], -1.94; in assay [5], -1.67; in assay [6] it was -0.0983. Further, the z-score was -0.559 (inactive) in assay [7]; -0.788 in [8]; -1.75 in [9]; 0.622 (inactive) in assay [10]; 0.0825 in assay [11]; -1.61 (inactive) in assay [12]. Besides, the z-score in [13] was -1.68 (inactive); in [15], 0.82 (inactive); in assay [16] it was -1.33 (inactive); in [17], -0.0158 (inactive); in assay [18], 0.0686 (inactive); in assay [19] it was -2.44. Also, the values for the composite z-score in assay [14] and in [20] were -0.0436 (inactive) and -0.152, respectively.
For `C=CCNC(=O)[C@@H]1[C@H]2C(=O)O[C@H](c3ccccc3)[C@H](c3ccccc3)N2[C@H](c2ccccc2OCCO)[C@@]12C(=O)N(C(=O)OCCOC)c1ccc(C#CC3=CCCCC3)cc12`, the z-score is 0.428 in assay [1]; 1.16 in [2]; -0.555 in [3]; -2.48 in [4]; -2.4 in [5]; -0.149 in assay [6]. The z-score was 1.74 (inactive) in assay [7]; -1.01 in assay [8]; -1.82 in assay [9]; -0.996 (inactive) in assay [10]; 0.402 in assay [11]; 0.466 (inactive) in [12]. The z-score in assay [13] is -1 (inactive); in assay [15] it was 2.19 (inactive); in assay [16], 1.08 (inactive); in assay [17], 0.368 (inactive); in assay [18], 0.628 (inactive); in [19], -1.31. For the same compound, the composite z-score was -0.458 (inactive) in [14] and 0.0683 in [20].
